Compound activity deposited in PubChem by The Scripps Research Institute Molecular Screening Center.
Hits are enriched below; roughly 1.9% of the tested compounds scored in any of these assays.
MsrA inhibitor = inhibitors of bovine MsrA. purified bovine MsrA, absorbance read-out. inhibition, % at 15.5 µM. 360,000 compounds, 0.75% hits; in the data active means inhibition above about 4.5%
HTR5A ag ctr = HTR5A agonism, opioid heterodimer counter-screen | 340,000 compounds, 0.61% hits | P47898 | activation, % at 9.3 µM | HTR5A agonist assay, luminescence, cell-based; in the data active means activation mostly above about 9.5%, no sharp cut-off; inactive means mostly below about 7.6%
HTR5A inv ag = HTR5A inverse agonism, opioid heterodimer counter-screen; P47898; HTR5A cell line, luminescence; inhibition, % at 9.3 µM; 340,000 compounds, 0.083% hits; AID 504634; in the data active means inhibition mostly above about 23%, no sharp cut-off; inactive means mostly below about 18%
MOR-DOR inv ag = mu-delta opioid heterodimer inverse agonism; AID 504357; 340,000 compounds, 0.21% hits; cell-based MOR-DOR heterodimer luminescence; inhibition, % at 9.3 µM; P35372+P41143; in the data active means inhibition above about 22%, passing the limit was not always enough
Target sequence (P35372 whole entry, looked up): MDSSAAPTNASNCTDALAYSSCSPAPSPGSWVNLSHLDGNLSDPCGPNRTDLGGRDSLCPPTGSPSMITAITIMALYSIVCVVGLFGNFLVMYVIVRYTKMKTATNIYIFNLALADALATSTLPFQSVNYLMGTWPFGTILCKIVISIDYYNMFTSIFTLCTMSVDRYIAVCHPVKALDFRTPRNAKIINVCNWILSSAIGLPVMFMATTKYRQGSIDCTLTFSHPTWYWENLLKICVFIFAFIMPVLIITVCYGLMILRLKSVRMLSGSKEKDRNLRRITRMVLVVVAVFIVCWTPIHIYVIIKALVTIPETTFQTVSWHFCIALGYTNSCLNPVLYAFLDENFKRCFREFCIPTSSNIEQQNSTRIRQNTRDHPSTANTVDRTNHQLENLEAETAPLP
Target sequence (P41143 whole entry, looked up): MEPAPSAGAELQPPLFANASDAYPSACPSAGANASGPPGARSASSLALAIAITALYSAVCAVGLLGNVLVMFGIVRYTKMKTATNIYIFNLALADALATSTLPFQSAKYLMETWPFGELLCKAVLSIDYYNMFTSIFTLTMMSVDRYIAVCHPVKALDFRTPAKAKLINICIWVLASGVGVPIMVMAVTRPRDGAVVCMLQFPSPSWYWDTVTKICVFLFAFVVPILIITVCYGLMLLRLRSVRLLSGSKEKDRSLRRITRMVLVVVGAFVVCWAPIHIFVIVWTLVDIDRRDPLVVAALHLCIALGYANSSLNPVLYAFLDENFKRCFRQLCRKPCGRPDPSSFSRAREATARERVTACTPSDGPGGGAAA
MOR-DOR ag = agonists of human mu-delta opioid receptor heterodimerization; 340,000 compounds, 0.3% hits; activation, % at 9.3 µM; P35372+P41143; cells, OPRM1-OPRD1 heterodimerization, luminescence; in the data active means activation above about 18%
MsrA act = activates bovine MsrA enzyme; AID 602163; 360,000 compounds, 0.3% hits; activation, % at 10.6 µM; purified bovine MsrA, absorbance read-out; in the data active means activation above about 7.5%
Large screens that a line does not name were inactive.

O=C(NCC1CCN(C(=O)C(=O)c2cccs2)CC1)c1ccc2c(c1)OCO2	none (no result: HTR5A ag ctr, HTR5A inv ag, MOR-DOR inv ag, MOR-DOR ag, MsrA act)
CCOC(=O)C(C)N1N=C(/C=C/c2ccc(OC)cc2)CCC1=O (stereo not given)	MsrA inhibitor 6.1
Cc1sc2nc(SCC(=O)NCc3ccco3)n(Cc3ccccc3)c(=O)c2c1C	none
Cc1cc2c(c(=O)o1)[C@@]1(C(=O)N(C)c3ccccc31)C1=C(CC3(CCCCC3)OC1=O)O2	none (no result: HTR5A ag ctr, HTR5A inv ag, MOR-DOR inv ag, MOR-DOR ag, MsrA act)
NC(=O)CN1CCN(c2cccc(Cl)c2)CC1	HTR5A ag ctr 13.6
COc1ccc(CC(=O)N/N=C/c2ccc(-c3ccc(F)cc3)o2)cc1OC	none
CCOc1ccc(Nc2cc(C)c3ccccc3n2)cc1	none
O=C(Nc1cccc(C(F)(F)F)c1)Nc1ccc2[nH]c(=O)[nH]c2c1	HTR5A ag ctr 12.7
O=C(NC(Cc1ccccc1)C(=O)NC1CC1)OCc1ccccc1 (stereo not given)	HTR5A ag ctr 12.2
CCC(C)NCCOCCOc1cc(C)c(Cl)c(C)c1 (stereo not given)	HTR5A ag ctr 11.5
CCOC(=O)c1cc(-c2ccccc2)n(CCC(=O)NC(C)CC)c1C (stereo not given)	HTR5A ag ctr 11.1
CCc1cc2c(nc1CC)CCCN2Cc1ccc(Br)cc1	none (no result: HTR5A ag ctr, HTR5A inv ag, MOR-DOR inv ag, MOR-DOR ag, MsrA act)
Cc1cc(CNC(=O)COc2ccc(F)cc2)c2ccccc2n1	HTR5A ag ctr 11.2
CCOc1ccc(NC(=O)c2ccc3[nH]c(=O)c(=O)[nH]c3c2)cc1	MsrA inhibitor 4.6
CN(C)c1ccc(-c2n(C)c3ccccc3[n+]2C)cc1	MsrA inhibitor 4.6
O=C(N[C@H](Cc1ccccc1)C(=O)NC1CCCCC1)[C@H]1O[C@@H](n2ccc(=O)[nH]c2=O)[C@H](O)[C@@H]1O	none (no result: HTR5A ag ctr, HTR5A inv ag, MOR-DOR inv ag, MOR-DOR ag, MsrA act)
COc1cc2c(cc1NC(=O)C(C)OC(=O)c1ccc(S(=O)(=O)Nc3ccccc3Cl)cc1)oc1ccccc12 (stereo not given)	HTR5A ag ctr 12.6
O=C(NCc1ccco1)c1cc2n(n1)C(C(F)(F)F)CC(c1ccc(Cl)c(Cl)c1)N2 (stereo not given)	none
CN(C)c1cccc2c(S(=O)(=O)NCC3CCN(C(=O)C(=O)c4cc5ccccc5o4)CC3)cccc12	none (no result: HTR5A ag ctr, HTR5A inv ag, MOR-DOR inv ag, MOR-DOR ag, MsrA act)
O=C(Cn1cc(COc2ccc(Br)cc2[N+](=O)[O-])nn1)c1ccc(O)cc1	MsrA inhibitor 4.6
CCOc1ccccc1N=CC1=C(O)CC(c2ccccc2)CC1=O (stereo not given)	HTR5A ag ctr 12.6
OC(CN1CCN(c2cccc(Cl)c2)CC1)c1ccccc1 (stereo not given)	HTR5A ag ctr 12.5
CC(C)(C)C(=O)NCCCc1nc2ccccc2n1CCCOc1ccc(Cl)cc1	MsrA act 10.2
Cc1[nH]c2ccccc2c1CC(=O)Nc1ccc(N(C)c2cccnc2)c(-c2cccc(Cl)c2)c1	none (no result: HTR5A ag ctr, HTR5A inv ag, MOR-DOR inv ag, MOR-DOR ag, MsrA act)
Cc1cc(C(=O)CSc2nc3ccccc3[nH]2)c(C)n1CC1CCCO1 (stereo not given)	HTR5A ag ctr 13.5
Cc1cccc(C)c1NC(=O)C1c2ccccc2OCC(=O)N1Cc1ccco1 (stereo not given)	none (no result: HTR5A ag ctr, HTR5A inv ag, MOR-DOR inv ag, MOR-DOR ag)
COC(=O)N1Cc2ccnnc2CC1c1ccccc1-c1ccccc1 (stereo not given)	none (no result: HTR5A ag ctr, HTR5A inv ag, MOR-DOR inv ag, MOR-DOR ag, MsrA act)
Cc1ccccc1-c1ccc2c(c1)[C@@H]1C[C@H](N(C)C(=O)Nc3ccccc3)[C@H]([C@H](C)O)CN1CC2	none (no result: HTR5A ag ctr, HTR5A inv ag, MOR-DOR inv ag, MOR-DOR ag, MsrA act)
COC(=O)C1=C(C)N(Cc2ccc(F)cc2)C(=S)NC1c1ccccc1 (stereo not given)	none (no result: HTR5A ag ctr, HTR5A inv ag, MOR-DOR inv ag, MOR-DOR ag, MsrA act)
O=C(C(=O)N1CCC(CNS(=O)(=O)c2ccc(C(F)(F)F)cc2)CC1)c1cccs1	none (no result: HTR5A ag ctr, HTR5A inv ag, MOR-DOR inv ag, MOR-DOR ag, MsrA act)
CN(c1cccnc1)c1ccc(NC(=O)CCc2c[nH]c3ccccc23)cc1Br	none (no result: HTR5A ag ctr, HTR5A inv ag, MOR-DOR inv ag, MOR-DOR ag, MsrA act)
Cc1cccc(-n2ncc3c(NCc4ccc5c(c4)OCO5)ncnc32)c1	none
O=C(NC1CCCCC1)NC1(C(=O)NCCCN2CCOCC2)CCCCC1	HTR5A ag ctr 10.5
CCCn1cc(CCC(=O)Nc2ccc(Oc3cccnc3)cc2)c2ccccc21	none (no result: HTR5A ag ctr, HTR5A inv ag, MOR-DOR inv ag, MOR-DOR ag, MsrA act)
CCOC(=O)C1(Cc2cccc(F)c2)CCN(Cc2ccon2)CC1	none (no result: HTR5A ag ctr, HTR5A inv ag, MOR-DOR inv ag, MOR-DOR ag)
COC(=O)C1=C(C)N(Cc2cccc(C(F)(F)F)c2)C(=NCc2ccc3c(c2)OCO3)NC1c1cccc(F)c1 (stereo not given)	none (no result: HTR5A ag ctr, HTR5A inv ag, MOR-DOR inv ag, MOR-DOR ag, MsrA act)
CCOC(=O)CN1N=C(/C=C/c2ccc(OC)cc2)CCC1=O	MsrA inhibitor 6.1
Cc1ccccc1S(=O)(=O)N(C)C[C@H]1OCc2cnnn2CCCC(=O)N([C@H](C)CO)C[C@@H]1C	none (no result: HTR5A ag ctr, HTR5A inv ag, MOR-DOR inv ag, MOR-DOR ag, MsrA act)
COc1cccc(C(=O)N[C@@H](Cc2cccnc2)C(=O)N2CCC[C@H]2C(=O)NC2CCCC2)c1	none (no result: HTR5A ag ctr, HTR5A inv ag, MOR-DOR inv ag, MOR-DOR ag, MsrA act)
CC1Oc2ccccc2N(CC(=O)Nc2ccc(F)cc2)C1=O (stereo not given)	HTR5A ag ctr 10.9
S=c1nc2ccccc2c2nc(-c3ccccc3)[nH]n12	HTR5A ag ctr 9.2
O=C(CNC1CCCCCC1)c1cccs1	MOR-DOR inv ag 32.8
Clc1ccccc1CNCc1ccc2c(c1)OCO2	none (no result: HTR5A ag ctr, HTR5A inv ag, MOR-DOR inv ag, MOR-DOR ag)
COc1ccc(C(=O)N/C(=C\c2cccs2)c2nc3ccccc3[nH]2)cc1OC	MsrA inhibitor 6.0
C/C(=N/Nc1ccc(C(=O)O)cc1)c1ccc(O)c(O)c1O	MsrA inhibitor 4.6
CC1CCN(C2(O)C(=O)Nc3ccc(Cl)cc32)CC1 (stereo not given)	none
OC(COC(c1ccccc1)c1ccccc1)CN1CCN(c2cccc(Cl)c2)CC1 (stereo not given)	none
CCOC(=O)C1=C(O)/C(=C/c2ccc(-c3ccccc3C(=O)O)o2)SC1=Nc1ccc(C)cc1	HTR5A ag ctr 12.7
COc1ccc(/C(C)=N/NS(=O)(=O)c2cc(C)ccc2C)c(OC)c1	HTR5A ag ctr 13.4
CCn1cc([N+](=O)[O-])c(C(=O)N2CCN(C(=O)c3ccco3)CC2)n1	HTR5A ag ctr 13.9
Cc1ccc(N2CC(C(=O)N/N=C/c3sccc3C)CC2=O)cc1 (stereo not given)	MsrA inhibitor 4.6
CCc1cc2c(nc1CC)CCCN2S(=O)(=O)c1cccs1	none (no result: HTR5A ag ctr, HTR5A inv ag, MOR-DOR inv ag, MOR-DOR ag, MsrA act)
COc1ccc(/C=C/C(=O)NC(=S)Nc2ccc(S(=O)(=O)Nc3cc(OC)ncn3)cc2)cc1	none (no result: HTR5A ag ctr, HTR5A inv ag, MOR-DOR inv ag, MOR-DOR ag)
CC(C)Oc1ccc(-c2cc(C(=O)NCCN3CCOCC3)c3ccccc3n2)cc1	MsrA inhibitor 4.6
CCOC(=O)c1cc2ccc(OC(=O)c3ccco3)cc2oc1=O	none
COc1ccc(CC(=O)N2CCCc3ccccc32)cc1	none
NC(CSC1(c2cccc3ccccc23)c2ccccc2-c2ccccc21)C(=O)O (stereo not given)	none
O=C(Nc1ccc(-c2nc3ccccc3[nH]2)cc1)c1ccc2c(c1)OCO2	HTR5A ag ctr 12.7
